Data from PubChem BioAssay (NCATS).
Inconclusive results are not listed. Entries that show only a call come without a potency. Unmarked numbers belong to inactive results. Calls of active or inactive are those of the source. Calls follow the shape of the dose curve; as a rule, active = well fitted inhibition curve with a large enough effect; inconclusive = small, poorly fitted or top-dose-only effect; inactive = flat fitted curve, though single readings scatter.

Experiments:
[1] = qHTS profiling for inhibitors of Plasmodium falciparum proliferation (AID 504749); also: nearly all actives have a fitted effect of over 60% in size; settings: P. falciparum in erythrocytes, SYBR Green DNA, 72 h, at 28.7 µM (top of the series)
How it was run: (§1)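 SYBR Green fluorescence (ex 485 nm, em 535 nm) reports parasite DNA after 72 h compound exposure of infected red cells at 0.3% parasitemia, 2.5% hematocrit; signal normalized to 0.29 uM artemisinin and vehicle wells.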

3D7 = assay: as above; settings: P. falciparum in erythrocytes, SYBR Green DNA, 72 h; series mostly up to 28.7 µM
How it was run: as §1

7G8 = assay: as above; settings: P. falciparum in erythrocytes, SYBR Green DNA, 72 h; series mostly up to 28.7 µM
How it was run: as §1

AA1029 = assay: as above; settings: P. falciparum in erythrocytes, SYBR Green DNA, 72 h; series mostly up to 28.7 µM
How it was run: as §1

AS120 = assay: as above; settings: P. falciparum in erythrocytes, SYBR Green DNA, 72 h; series mostly up to 28.7 µM
How it was run: as §1

ATS189 = assay: as above; settings: P. falciparum in erythrocytes, SYBR Green DNA, 72 h; series mostly up to 28.7 µM
How it was run: as §1

ATS95 = assay: as above; settings: P. falciparum in erythrocytes, SYBR Green DNA, 72 h; series mostly up to 28.7 µM
How it was run: as §1

C2A = assay: as above; settings: P. falciparum in erythrocytes, SYBR Green DNA, 72 h; series mostly up to 28.7 µM
How it was run: as §1

CP185 = assay: as above; settings: P. falciparum in erythrocytes, SYBR Green DNA, 72 h; series mostly up to 28.7 µM
How it was run: as §1

CP191 = assay: as above; settings: P. falciparum in erythrocytes, SYBR Green DNA, 72 h; series mostly up to 28.7 µM
How it was run: as §1

CP192 = assay: as above; settings: P. falciparum in erythrocytes, SYBR Green DNA, 72 h; series mostly up to 28.7 µM
How it was run: as §1

CP194 = assay: as above; settings: P. falciparum in erythrocytes, SYBR Green DNA, 72 h; series mostly up to 28.7 µM
How it was run: as §1

CP201 = assay: as above; settings: P. falciparum in erythrocytes, SYBR Green DNA, 72 h; series mostly up to 28.7 µM
How it was run: as §1

CP203 = assay: as above; settings: P. falciparum in erythrocytes, SYBR Green DNA, 72 h; series mostly up to 28.7 µM
How it was run: as §1

CP211 = assay: as above; settings: P. falciparum in erythrocytes, SYBR Green DNA, 72 h; series mostly up to 28.7 µM
How it was run: as §1

CP215 = assay: as above; settings: P. falciparum in erythrocytes, SYBR Green DNA, 72 h; series mostly up to 28.7 µM
How it was run: as §1

CP217 = assay: as above; settings: P. falciparum in erythrocytes, SYBR Green DNA, 72 h; series mostly up to 28.7 µM
How it was run: as §1

CP238 = assay: as above; settings: P. falciparum in erythrocytes, SYBR Green DNA, 72 h; series mostly up to 28.7 µM
How it was run: as §1

CP237 = assay: as above; settings: P. falciparum in erythrocytes, SYBR Green DNA, 72 h; series mostly up to 28.7 µM
How it was run: as §1
Potency is read from the fitted curve at half-maximal effect.

| Structure (SMILES) | activity, negative = inhibition ([1]; parasite line A) [%] | activity, negative = inhibition ([1]; parasite line B) [%] | Potency (3D7) | Potency (7G8) | Potency (AA1029) | Potency (AS120) | Potency (ATS189) | Potency (ATS95) | Potency (C2A) | Potency (CP185) | Potency (CP191) | Potency (CP192) | Potency (CP194) | Potency (CP201) | Potency (CP203) | Potency (CP211) | Potency (CP215) | Potency (CP217) | Potency (CP238) | Potency (CP237) |
| --- | --- | --- | --- | --- | --- | --- | --- | --- | --- | --- | --- | --- | --- | --- | --- | --- | --- | --- | --- | --- |
| O=C(OCc1ccccc1)c1ccccc1 | -9.71 | -8.05 | inactive | inactive | inactive | inactive | inactive | inactive | inactive | inactive | inactive | inactive | inactive | inactive | inactive | inactive | inactive | inactive | inactive |  |
| CCCCCC[C@@H](O)C/C=C\CCCCCCCC(=O)O | -10.4 | -8.48 | inactive | inactive | inactive | inactive | inactive | inactive | inactive | inactive | inactive | inactive | inactive | inactive |  | inactive | inactive | inactive | inactive | inactive |
| c1ccc2sc(SN3CCOCC3)nc2c1 | -12.8 |  | inactive | 11.2 µM (active) | inactive |  | inactive | inactive | inactive | inactive | inactive | inactive | inactive | inactive |  | inactive | inactive | inactive | inactive | inactive |
| Clc1ccccc1-c1nc(-c2ccncc2)no1 | 11.4 | -1.37 | inactive | 10 µM (active) | inactive |  | inactive | inactive | inactive | inactive | inactive | inactive | inactive | inactive | inactive | inactive | inactive | inactive | inactive | inactive |
| CCCC(=O)OC[C@@H](OC(=O)CCC)[C@@H](OC(=O)CCC)[C@H](Cn1c2nc(=O)[nH]c(=O)c-2nc2cc(C)c(C)cc21)OC(=O)CCC | -28.7 |  |  |  |  |  | inactive |  |  |  |  | inactive | inactive | inactive | inactive | inactive | inactive |  |  | inactive |
| O=C1CN(/N=C/c2ccc(-c3ccc([N+](=O)[O-])cc3)o2)C(=O)N1 | -11.3 | -1.58 |  |  | inactive | inactive | inactive | inactive | inactive | inactive | 7.08 µM (active) | inactive | inactive |  | inactive | inactive |  | inactive | inactive |  |
